Compound activity from PubChem.
Shown are actives, neighbours in structure and some others; about 1.8% of the full set was active somewhere.
Gli-Sufu block – antagonists of Gli-Sufu signaling. hit rate 0.74% among 340,000. Sufu-KO-LIGHT fibroblasts, Gli luciferase reporter luminescence. inhibition, % at 5 µM;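 active = inhibition above about 55%, limit read from the data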
697 NFkB inh – lowers PMA/ionomycin-induced NF-kB signal in 697 B cells; 697 B-cell NF-kB luciferase reporter, 16 h; inhibition, % at 4 µM; hit rate 0.33% among 330,000; AID 435022; in the data active = inhibition above about 35%
Beta cell apopt – blocks beta cell apoptosis. protection from apoptosis, % (concentration not given with the values). INS-1E cytokine-induced death, ATP luminescence, 48 h; percent of positive-control rescue, neutral wells zero. hit rate 0.8% among 300,000;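 active = Every replicate reaches about 75%, or at least half do and their mean reaches it too, limit read from the data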;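 note: higher means more ATP so stronger rescue from cytokine killing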
Jurkat NFkB inh – lowers PMA/ionomycin-induced NF-kB signal in Jurkat cells; PMA/ionomycin-induced NF-kB luciferase reporter, luminescence; inhibition, % at 4 µM; hit rate 0.53% among 330,000; AID 435003; in the data active = inhibition above about 50%
697 NFkB conf – lowers PMA/ionomycin-induced NF-kB signal in 697 B cells; shares compounds with 697 NFkB inh; 697 B-cell NF-kB luciferase, 16 h; inhibition, % at 4 µM; hit rate 35% among 2,000; AID 449746; in the data active = inhibition mostly above about 28%, no sharp cut-off; inactive = mostly below about 22%
Numbers stand for hits; - = inactive; . = not tested or not shown.

SMILES	Gli-Sufu block	697 NFkB inh	Beta cell apopt	Jurkat NFkB inh	697 NFkB conf
CCC(C)N1C(=O)/C(=C/c2c(NCCCOC(C)C)nc3c(C)cccn3c2=O)SC1=S (stereo not drawn)	-	38	-	-	34
CN(Cc1ccccc1Cl)C(=O)CNC(=O)C12CC3CC(CC(C3)C1)C2	-	-	-	-	.
COc1ccc(NC(=O)[C@@H]2CC=C[C@@H]3CCN(C4CCCCC4)C(=O)[C@@H]32)cc1	-	36	-	-	-
Cc1ccc(NC(=S)NCc2ccc3[nH]c4c(c3c2)CCCC4)cc1	-	-	-	-	.
O=C(N/N=C/c1ccccc1[N+](=O)[O-])c1ccc2c(c1)OCCO2	-	-	-	-	.
O=C(CN1C(=O)c2ccccc2S1(=O)=O)c1ccc(OC(F)F)cc1	78.2	39.7	-	-	36.0
COc1cc(CC2COC(=O)C2(O)Cc2ccc(O)c(OC)c2)ccc1O (stereo not drawn)	-	-	.	-	.
Cn1nnnc1Sc1ncnc2scc(Br)c12	-	37	-	-	60
COc1ccc(C(C#N)(CCC#N)CCC#N)cc1OC	-	-	-	-	.
CCC(=O)N1CCc2cc(S(=O)(=O)NC(C(=O)Nc3cccc(C)n3)C(C)C)ccc21 (stereo not drawn)	-	-	-	-	.
CCN(CC)c1nc2ccccc2[nH]c1=O	-	-	-	-	.
COc1ccccc1C(=O)N1CCN=C1c1ccccc1	-	-	-	-	.
CCOc1ccccc1NC(=O)c1cccc(NC(=O)C2CCCC2)c1	-	-	-	-	.
CNC(=O)COC(=O)c1cccnc1SC	-	35	-	-	-
CCc1ccc(S(=O)(=O)Nc2cccc(-c3ccc4nnc(C)n4n3)c2)s1	-	38	-	-	-
COc1ccccc1N1CCN(C(=O)NCc2ccc(Cl)cc2)CC1	-	-	-	-	.
Cc1nn(C)c(C)c1CN(C)C(=O)c1cc2n(n1)C(C(F)(F)F)CC(c1cccs1)N2 (stereo not drawn)	-	-	-	-	.
O=C(Nc1nc2ccccc2s1)c1ccc(F)cc1	-	-	.	-	-
CN(C)/N=C/c1ccc(Sc2ccc([N+](=O)[O-])cc2[N+](=O)[O-])o1	-	-	-	-	.
O=C(CCCN1C(=O)/C(=C/c2ccc3c(c2)OCO3)SC1=S)Nc1ccc(C(=O)O)cc1	-	78	-	-	78
Cn1c(-c2ncc(F)cc2F)cc2onc(-c3c(F)cccc3Cl)c2c1=O	-	-	-	-	.
Clc1ccc(-c2cn3cc(Cl)ccc3n2)cc1	-	-	-	-	-
Cc1cccc(-c2nc(-c3ccncc3)no2)c1	-	-	-	-	.
CCOc1ccc(/C=C2\SC(=S)N(CCC(=O)Nc3ccc(C(=O)O)cc3)C2=O)cc1	-	81	.	-	77
CC(=O)/C(C#N)=C1\NC(=O)C(Cc2ccc(C)c(C)c2)S1 (stereo not drawn)	-	-	-	-	-
SMILES	Gli-Sufu block	697 NFkB inh	Beta cell apopt	Jurkat NFkB inh	697 NFkB conf
CCNc1nc(C)c2cc(Br)c(=O)n(CC)c2n1	-	41	-	-	40
CCCn1cc(S(=O)(=O)c2ccc(F)cc2)c(=O)c2cc(OCC)ccc21	-	-	-	-	.
COCCCNC(=O)C[C@H]1C[C@H](C(=O)N2CCOCC2)[C@@]2(C)c3[nH]c4ccc(Cl)cc4c3CCN2C1=O	-	-	.	.	.
O=C(NC1CCCCC1)c1ccc(S(=O)(=O)NCc2ccco2)cc1	-	-	-	-	.
Fc1ccc(C(c2nnnn2Cc2ccco2)N2CCN(C3CCCCC3)CC2)cc1 (stereo not drawn)	-	36	.	-	-
O=C(NC(=S)NCCSc1ccccc1)c1cccnc1	-	-	-	-	.
O=S(=O)(c1cccc(C(F)(F)F)c1)N(CCCN1CCOCC1)Cc1cccs1	-	-	-	-	.
COc1ccccc1CCNC(=O)C(=O)NCCC1CCCCN1S(=O)(=O)c1ccccc1 (stereo not drawn)	-	-	-	-	.
CCc1ccc(OCc2nc(-c3ccccn3)no2)c(Br)c1	-	-	-	-	-
COCCn1c(N)c(N(Cc2ccccc2)C(=O)C2=COCCO2)c(=O)[nH]c1=O	-	-	-	-	.
Cc1noc(C)c1-c1ccc2ncnc(NCC3CCCCN3C)c2c1 (stereo not drawn)	-	36	-	-	-
COc1cc(NC(=O)CSc2ncnc3sc4c(c23)CCCC4)c(C(=O)O)cc1OC	-	-	-	-	.
N#CCC(CNc1ncc(C(F)(F)F)cc1Cl)OC(=O)c1ccc(Cl)cc1 (stereo not drawn)	-	-	.	-	.
CC(C)(C)NNC(=S)Nc1ccc(S(=O)(=O)N2CCOCC2)cc1	-	-	-	-	.
COC(=O)c1ccccc1NC(=O)c1ccc2c(c1)OCCO2	-	-	-	-	.
CCC(=O)c1ccc(OCC(=O)N(C)CC(=O)Nc2cccc(F)c2)cc1	-	-	-	-	.
COC(CSc1ncnc2c1oc1nc3c(cc12)COC(C)(C)C3)OC	-	-	.	-	.
COc1ccc(-c2nn(C)c(=O)c3ccccc23)cc1NS(C)(=O)=O	-	38	-	-	32
Cc1cnc(NC(=O)c2ccc(OCC3CCCO3)cc2)s1 (stereo not drawn)	-	-	-	-	.
CC(Sc1nnc(-c2ccccc2F)n1N)C(=O)NCC1CCCO1 (stereo not drawn)	-	-	-	-	.
CC1=CC(C)(C)Nc2ccc(OC(=O)C(C)N3C(=O)c4ccccc4C3=O)cc21 (stereo not drawn)	-	67	-	-	55
CC(=O)N(Cc1cc2cc(C)ccc2[nH]c1=O)c1cccc(C)c1C	-	-	-	-	.
Cc1cc(C(=O)N/N=C/c2c(C)nn(-c3ccccc3)c2C)n[nH]1	-	-	-	-	.
CC(=O)Nc1sc(N/N=C/c2ccccc2)nc1-c1ccc(C)cc1	-	-	-	-	.
CCCC(=O)Nc1ccc(Sc2ccc([N+](=O)[O-])cc2)cc1	-	41	-	-	35
SMILES	Gli-Sufu block	697 NFkB inh	Beta cell apopt	Jurkat NFkB inh	697 NFkB conf
CCOc1ccc(-c2nc(CSCC(=O)NCc3ccco3)c(C)o2)cc1	-	99	-	-	99
CCOc1ccc(-n2c(SCC(=O)Nc3ccc4c(c3)OCCO4)nc3c(c2=O)SCC3)cc1	-	38	-	-	32
O=C(C1CC1)N1CCN(c2ccnc3cc(Cl)ccc23)CC1	-	-	-	-	.
CN(C)c1ccc(N=Nc2ccccc2Br)cc1	-	-	-	-	-
CCC(=O)N1CCc2cc(S(=O)(=O)CCC(=O)Nc3ccc(CC)cc3)ccc21	-	-	-	-	.
CCOC(=O)c1c(NC(=O)COC(=O)c2ccc(O)cc2)sc(C(=O)NC)c1C	-	-	-	-	.
COC(=O)Nc1ccc(OCC(=O)N2CCOCC2)cc1	-	-	-	-	.
Cc1ccc(NC(=O)C2CCCN2C(=O)NC2CCCCC2)cc1 (stereo not drawn)	-	-	-	-	.
NC(=O)CC(NC(=O)Cc1ccc(Br)cc1)c1ccc(NC2CCCCCC2)c([N+](=O)[O-])c1 (stereo not drawn)	-	-	-	-	.
COc1cccc(/C=N\NC(=O)c2sc(N)nc2C)c1OC	-	39.1	-	-	-
CCN(Cc1ccccc1OC)CC1CCCN(CCc2cccc(OC)c2)C1 (stereo not drawn)	-	-	-	-	.
COC(=O)C1=C(C)N(c2ccc(Cl)cc2)/C(=C/c2ccc(O)cc2)C1=O	-	36	-	-	-
CCSC1=C(C#N)C(c2ccc(Cl)cc2)C2=C(CCCC2=O)N1 (stereo not drawn)	-	35.2	-	-	-
